Each structure is given as a SMILES string. Values joined by “and” are separate entries in the source; they are usually repeats but may differ in a detail not shown here. Equal entries are not always repeated.

The values below come from PubChem BioAssay.

This assay concerns XIP peptide (Xip251-270). In words: small-molecule binders of XIP peptide, primary screen, biochemical, small-molecule microarray, fluorescence 635/667 nm, 0.5 µg/mL protein (AID 1183). To be noted: small-molecule microarray binding, fluorescence 635 nm; higher = more signal.
Consider `C=CCN(C(=O)C(c1cccs1)N(CCOCCO)C(=O)/C=C\C(=O)O)c1ccc(OC)cc1` (stereo unspecified), for which the composite z-score was -0.371 and -1.72. The result for `C=CCN1C(=O)[C@]2(O[C@H](CCn3cc(CCO)nn3)[C@@H]([Si](C)(C)c3ccc(OC)cc3)[C@@H]2C)c2cc(N3C(=O)c4cccc5cccc3c45)ccc21` reads 0.577 and 0.719; that for `C=CCN(Cc1ccccc1)C(=O)C(c1cccs1)N(C(=O)/C=C\C(=O)O)c1ccc(CCO)cc1` (stereo unspecified), -0.468 and 0.61. The result for `C=CCN(C(=O)C1N(CCOCCO)C(=O)C2C(C(=O)O)C3C=CC21O3)C(C)(C)C` (stereo unspecified) reads 0.102 and -0.294; that for `C=CC[C@H](O)c1ccc(OCCO)cc1`, -1.28 and -0.655; that for `C=CCN(CCCC)C(=O)C(c1cccs1)N(CCOCCO)C(=O)/C=C\C(=O)O` (stereo unspecified), -0.836 and -0.765.

As to `C=CCN(CCCC)C(=O)C(c1cccs1)N(C(=O)/C=C\C(=O)O)c1ccc(CCO)cc1` (stereo unspecified), the composite z-score is -0.319 and -1.84. As for `C=CCN(Cc1ccccc1)C(=O)C1N(CCCCCCO)C(=O)C2C(C(=O)O)C3C=CC21O3` (stereo unspecified), the figure is -0.673 and 0.372; as for `C[N+](C)(C)CCCCCCNC(=O)[C@@H]1C[C@@H]2C(=O)N[C@@H](CCCC[N+](C)(C)C)C(=O)N2[C@@H]1c1ccc(O)cc1`, 0.907 and 0.898; as for `C=CCN(Cc1ccccc1)C(=O)C(c1cccs1)N(C(=O)/C=C\C(=O)O)c1c(Cl)cccc1CO` (stereo unspecified), -0.367 and -1.55.

Take `CC(C)OC(=O)C=C1C[C@@H](c2ccccc2)O[C@@H](c2ccccc2)O1`: the composite z-score was 0.686 and 0.831. The result for `CCOC(=O)c1ccc(NC(=O)O[C@H]2[C@H](OC(=O)Nc3ccccc3)[C@@H](OC(=O)Nc3ccccc3)[C@@H](OC)O[C@@H]2CO)cc1` reads 0.928 and 0.91; that for `CC(C)OC(=O)C=C1C[C@@H](c2cccc(C(F)(F)F)c2)O[C@@H](c2cccc(C(F)(F)F)c2)O1`, 0.78 and 0.781; that for `C=CCN(Cc1ccccc1)C(=O)C1N(c2ccc(CCO)cc2)C(=O)C2C(C(=O)O)C3C=CC21O3` (stereo unspecified), -0.726 and 0.918.

For the compound `C[N+](C)(C)CCCCNC(=O)[C@H]1C[C@H]2C(=O)N[C@@H](CCCC[N+](C)(C)C)C(=O)N2[C@H]1c1cccc(OCCO)c1`, the composite z-score is 0.921 and 0.684. As for `C=C[C@H](OC)[C@@H](O)c1ccc(O)c(F)c1`, the figure is 0.563 and 0.0248; as for `C=C[C@@H](OC)[C@H](O)c1ccc(O)c(F)c1`, 0.116 and 0.444. As for `C=C[C@H](C)[C@@H](O)c1ccc(OCCO)cc1`, the figure is 0.112 and 0.861; as for `C=CCN(CCCCC)C(=O)C(c1cccs1)N(CCOCCO)C(=O)/C=C\C(=O)O` (stereo unspecified), -0.265 and -0.343. As for `C=CCN(C(=O)C(c1cccs1)N(CCOCCO)C(=O)/C=C\C(=O)O)C(C)(C)C` (stereo unspecified), the figure is -0.281 and -0.228; as for `C=CCN(CCCCC)C(=O)C1N(CCCCCCO)C(=O)C2C(C(=O)O)C3C=CC21O3` (stereo unspecified), 0.69 and 0.714; as for `C=CCN(CCCC)C(=O)C1N(c2ccc(CCO)cc2)C(=O)C2C(C(=O)O)C3C=CC21O3` (stereo unspecified), 0.261 and -0.728. In the case of `C=CCN(CCCCC)C(=O)C(c1cccs1)N(C(=O)/C=C\C(=O)O)c1c(Cl)cccc1CO` (stereo unspecified), the composite z-score was -1.88 and -0.229. Regarding `C=CC[C@@H](O)c1ccc(O)c(F)c1`, the composite z-score was 0.849 and -1.57. For the compound `C=C[C@@H](C)[C@H](O)c1ccc(O)c2ccccc12`, the composite z-score was 0.892 and 0.102.

Take `CC(C)[Si]1(C(C)C)OCc2cc(CCCc3cc4c(c(CCc5ccccc5)n3)[Si](C(C)C)(C(C)C)OC4)nc(CCc3ccccc3)c21`: the composite z-score was -1.31 and -0.189. The result for `C[N+](C)(C)CCCCNC(=O)[C@H]1C[C@H]2C(=O)N[C@@H](CCCC[N+](C)(C)C)C(=O)N2[C@H]1c1ccc(O)cc1` reads 0.761 and 0.892; that for `C=CCN(C(=O)C(c1cccs1)N(C(=O)/C=C\C(=O)O)c1ccc(CCO)cc1)c1ccc(OC)cc1` (stereo unspecified), -0.0376 and -1.95; that for `C[N+](C)(C)CCCCCCNC(=O)[C@H]1C[C@H]2C(=O)N[C@@H](CCCC[N+](C)(C)C)C(=O)N2[C@H]1c1cccc(OCCO)c1`, 0.691 and 0.903.

On to `CCOC(=O)[C@@H]1CC2O[C@]23C[C@@H]1C(=O)N1CCC[C@@H]1[C@H]3O[Si](C)(C)C(C)(C)C` (stereo partly specified), for which the composite z-score is -0.791 and 0.0241.

Turning to `C[N+](C)(C)CCCCCCNC(=O)[C@H]1C[C@H]2C(=O)N[C@@H](CCCC[N+](C)(C)C)C(=O)N2[C@H]1c1ccc(O)cc1`, the composite z-score is 0.0535 and -0.189. The result for `C=CCN(CCCCC)C(=O)C1N(c2ccc(CCO)cc2)C(=O)C2C(C(=O)O)C3C=CC21O3` (stereo unspecified) reads 0.668 and 0.706; that for `C=C[C@@H](C)[C@@H](O)c1ccc(O)c2ccccc12`, -0.54 and -0.684. On to `C=CCN(CCCCC)C(=O)C(c1cccs1)N(C(=O)/C=C\C(=O)O)c1ccc(CCO)cc1` (stereo unspecified), for which the composite z-score is 0.861 and -0.198.

On to `C#CCN1C(/C=C/c2ccccc2)C(=O)OC[C@H]1c1ccccc1` (stereo partly specified), for which the composite z-score was -0.0814 and 0.83. As for `C[N+](C)(C)CCCCNC(=O)[C@@H]1C[C@@H]2C(=O)N[C@@H](CCCC[N+](C)(C)C)C(=O)N2[C@@H]1c1cccc(OCCO)c1`, the figure is 0.697 and 0.917.
